From ChEMBL document CHEMBL1157539, “Thousands of chemical starting points for antimalarial lead identification” (Nature, 2010)

Legend:
Type in all cases: functional
[1] = test system: Plasmodium falciparum; assay: GSK_TCMDC: Inhibition of Plasmodium falciparum 3D7 in whole red blood cells, using parasite LDH activity as an index of growth. Test compounds present at 2uM
[2] = test system: Plasmodium falciparum; assay: GSK_TCMDC: Inhibition of Plasmodium falciparum Dd2 in whole red blood cells, using parasite LDH activity as an index of growth. Test compounds present at 2uM
[3] = test system: HepG2; assay: GSK_TCMDC: Percent inhibition of human HepG2 cell line. Test compounds present at 10uM.

| SMILES | Inhibition [1] | Inhibition [2] | Inhibition [3] |
| --- | --- | --- | --- |
| CNC(=O)c1cnc(Nc2ccc(OCC(O)CN(C)C)cc2)nc1Nc1cccc([N+](=O)[O-])c1.O=C(O)C(F)(F)F (centres undefined) | 100% | 94% | 52% |
| CC(C)N1CCC(NCc2ccc(-c3ccc(Cl)cc3)cc2)CC1 | 99% | 48% | 50% |
| Cc1cccc2nc(-c3ccc(-c4ccc(CN5CCN(CCN6CCOCC6)CC5)cc4)cc3)[nH]c12.O=C(O)C(F)(F)F | 98% | 74% | 49% |
| O=C(O)C(F)(F)F.OCCN1CCN(Cc2ccc(-c3ccc(-c4nc5cc(C(F)(F)F)ccc5[nH]4)s3)cc2)CC1 | 100% | 99% | 65% |
| Cc1cccc2nc(-c3ccc(-c4ccc(NC(=O)Nc5ccsc5)cc4)s3)[nH]c12 | 100% | 88% | 74% |
| Nc1ccc2nc(C=Cc3ccccc3)[nH]c2c1 | 92% | 89% | 7% |
| COc1ccc(CCCc2nc(N)nc(N)c2-c2ccc(Cl)cc2)cc1 | 94% | 0% | 65% |
| Fc1ccc2[nH]c3c(NCCCN4CCOCC4)ncnc3c2c1 | 98% | 2% | 14% |
| Cl.N#CC1(CCCNCCc2ccc(O)cc2)CCCc2c(O)cccc21 (centres undefined) | 95% | 3% | 0% |
| N#Cc1cccc(C(=O)Nc2cccc(-c3ccc(CN4CCCC4)cc3)c2)c1.O=C(O)C(F)(F)F | 98% | 42% | 11% |
| O=C(Nc1ccc(F)c(Cl)c1)c1cc([N+](=O)[O-])cc2cn[nH]c12 | 100% | 67% | 32% |
| CN1CCN(CCCN(Cc2ccc(-c3ccc(CNCCc4ccccc4)cc3)cc2)C(=O)c2cccs2)CC1.O=C(O)C(F)(F)F | 98% | 78% | 32% |
| Cc1cc(N2CCC(NS(=O)(=O)c3cccc4cccnc34)CC2)nc(Nc2cccc(C#N)c2)n1.O=C(O)C(F)(F)F | 98% | 87% | 12% |
| O=C(Nc1nc(-c2cc(F)ccc2F)cs1)c1cncc(Br)c1 | 85% | 3% | 16% |
| O=C(Nc1cccc(C(F)(F)F)c1)c1cccc(S(=O)(=O)NCC2CCCN2CC2CCCCC2)c1.O=C(O)C(F)(F)F (centres undefined) | 97% | 2% | 6% |
| CN(C)CCN(C)Cc1ccc(-c2cccc(-c3nc4ccccc4[nH]3)c2)cc1.O=C(O)C(F)(F)F | 100% | 78% | 46% |
| Cn1c(Nc2cc(C(C)(C)C)on2)nc2cc(Nc3ccnc(Nc4ccc(CS(C)(=O)=O)cc4)n3)ccc21 | 100% | 68% | 37% |
| Cc1nc(-c2cccc(NCc3ccccc3)c2)[nH]c1C.Cl | 100% | 48% | 16% |
| CCCNCc1ccc(-c2ccc(CN(CC3CCCO3)C(=O)C3CC(=O)c4ccccc43)cc2)nc1.O=C(O)C(F)(F)F (centres undefined) | 100% | 65% | 0% |
| COc1ccc(S(=O)(=O)NC2CCN(CCCOc3ccnc4cc(Cl)ccc34)C2)cc1OC (centres undefined) | 91% | 56% | 8% |
| C(=NNc1nc2ccccc2[nH]1)c1ccccc1OCc1ccccc1 | 100% | 90% | 15% |
| CN(c1ccccc1)S(=O)(=O)c1cccc(NC(=O)c2ccc(-n3ccnc3)c([N+](=O)[O-])c2)c1 | 83% | 0% | 19% |
| O=C(Cn1c2ccccc2c(=O)c2ccc(Cl)cc21)Nc1ccc(C(F)(F)F)cc1 | 99% | 100% | 30% |
| Cc1nccn1CCNC(=O)CN1CCC2(CCC1=O)CC(=O)c1ccccc1O2 (centres undefined) | 98% | 4% | 0% |
| CO/C(=C\C=C\c1cc2cc(Cl)c(Cl)cc2[nH]1)C(=O)NCCCN1CCN(Cc2ccccc2)CC1 | 94% | 65% | 45% |
| O=C1C(C2CCC(c3ccc(Cl)cc3)CC2)=C2OCC3COC2(O3)c2ccccc21 (centres undefined) | 98% | 97% | 7% |
| CC(C)NCc1ccc(-c2ccc(NC(=O)c3cccc(Cl)c3)cc2)cc1.O=C(O)C(F)(F)F | 100% | 14% | 36% |
| CSc1nccc(-c2ccc3ccnc(N)c3c2)n1 | 100% | 98% | 30% |
